# Activity calls are given as the source filed them. Rule for the calls: active = hit-call score of the fitted dose curve at least 0.9, where 1 is the maximum; inactive = score below 0.9.
# Read-out: E-selectin (Homo sapiens) (UniProt P16581)
# Assay: BSK_LPS_Eselectin: BioMAP Diversity Plus: LPS Assay for Eselectin Biomarker Activity (AID 2283077)
# Conditions: primary human HUVEC with PBMC; actives raise or lower the signal
# Method in brief: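 Primary human vascular co-culture (endothelium plus PBMC) was dosed with chemical, then E-selectin quantified by ELISA at 24 h. Endpoint values derive from bidirectional curve fitting relative to DMSO.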
# Sequence of E-selectin (Homo sapiens) (P16581 whole entry, looked up): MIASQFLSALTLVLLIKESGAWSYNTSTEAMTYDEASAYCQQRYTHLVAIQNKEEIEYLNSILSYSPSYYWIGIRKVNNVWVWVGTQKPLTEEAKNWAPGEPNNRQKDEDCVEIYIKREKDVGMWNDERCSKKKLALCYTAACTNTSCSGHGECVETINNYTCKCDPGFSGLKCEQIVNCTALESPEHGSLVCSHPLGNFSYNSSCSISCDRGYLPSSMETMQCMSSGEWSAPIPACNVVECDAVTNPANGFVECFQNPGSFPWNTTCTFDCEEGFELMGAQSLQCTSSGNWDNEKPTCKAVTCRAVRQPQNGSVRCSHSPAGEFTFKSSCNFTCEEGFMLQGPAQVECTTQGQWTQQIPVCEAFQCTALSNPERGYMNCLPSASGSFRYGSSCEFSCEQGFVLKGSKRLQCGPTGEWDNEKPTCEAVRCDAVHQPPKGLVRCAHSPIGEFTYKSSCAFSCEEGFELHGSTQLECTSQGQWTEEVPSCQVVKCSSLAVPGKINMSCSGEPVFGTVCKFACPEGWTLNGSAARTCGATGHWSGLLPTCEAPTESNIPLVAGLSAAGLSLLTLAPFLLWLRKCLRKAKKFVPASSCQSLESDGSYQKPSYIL
SMILES,outcome,AC50
Cc1ccc(N)cc1,inactive,
[O-][Cl+]O,inactive,
O=[N+]([O-])c1ccc(Oc2ccc(Cl)cc2Cl)cc1,inactive,
CN(C)c1ccc(C(=O)c2ccc(N(C)C)cc2)cc1,inactive,
CC(C)(C)C(O)(CCc1ccc(Cl)cc1)Cn1cncn1 (stereo unspecified),inactive,
Nc1ccc(N=Nc2ccccc2)cc1,inactive,
CCOC(=O)[C@]1(c2ccccc2)Oc2ccccc2[C@@H]1N,inactive,
CO[C@@H]1[C@H](OC(=O)NC(=O)CCl)CC[C@]2(CO2)[C@H]1[C@@]1(C)O[C@@H]1CC=C(C)C,,9.98 µM (active)
O=P(OCCCl)(OCCCl)OCCCl,inactive,
O=C1CCCO1,inactive,
CCN(CC)CCO,inactive,
CCCCCOC(=O)c1ccccc1C(=O)OCCCCC,,31.7 µM (active)
COc1cc(C=O)cc2c1[C@H](COC(N)=O)[C@]1(OC(C)=O)ON2C[C@H]2[C@@H]1N2C(C)=O,,10.6 µM (active)
CC(C)(C)OOC(C)(C)CCC(C)(C)OOC(C)(C)C,inactive,
c1ccc2c(c1)-c1cccc3cccc-2c13,inactive,
CS(=O)(=O)NC(=O)c1cc(Oc2ccc(C(F)(F)F)cc2Cl)ccc1[N+](=O)[O-],inactive,
OCCCl,inactive,
[Cl-].[Cl-].[Hg+2],,37 µM (active)
Clc1ccc(C(c2ccc(Cl)cc2)C(Cl)Cl)cc1,,30.3 µM (active)
CCCCC(CC)COC(=O)c1ccc(C(=O)OCC(CC)CCCC)c(C(=O)OCC(CC)CCCC)c1 (stereo unspecified),inactive,
N#CC(Br)Br,inactive,
Cn1cc(-c2ccccc2)c(=O)c(-c2cccc(C(F)(F)F)c2)c1,inactive,
O=C(N[C@H](c1ccccc1)[C@@H]1CN2CCC1CC2)c1c(Cl)ccc(C(F)(F)F)c1Cl,inactive,
OCCOCCO,inactive,
CN(C)c1ccccc1,inactive,
CCOc1cccc(C2(N3CCN(c4ccccc4)CC3)CCC(C)CC2)c1 (stereo unspecified),inactive,
CCC[CH2][Sn]([Cl])([CH2]CCC)[CH2]CCC,,0.148 µM (active)
COC(=O)Nc1nc2ccccc2[nH]1,inactive,

# Read-out: Interleukin-8 (IL8), CXCL8 (gene 3576)
# Assay: BSK_LPS_IL8: BioMAP Diversity Plus: LPS Assay for Interleukin-8 (IL8) Biomarker Activity (AID 2283078)
# Conditions: primary human HUVEC with PBMC; actives raise or lower the signal
# Method in brief: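 Readout is IL-8 by ELISA, taken 24 h after compounds were added to LPS-stimulated endothelial/PBMC co-cultures. Both increases and decreases relative to DMSO control were scored through bidirectional fitting.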
SMILES,outcome,AC50
Cc1ccc(N)cc1,inactive,
[O-][Cl+]O,inactive,
O=[N+]([O-])c1ccc(Oc2ccc(Cl)cc2Cl)cc1,inactive,
CN(C)c1ccc(C(=O)c2ccc(N(C)C)cc2)cc1,,6.12 µM (active)
CC(C)(C)C(O)(CCc1ccc(Cl)cc1)Cn1cncn1 (stereo unspecified),inactive,
Nc1ccc(N=Nc2ccccc2)cc1,inactive,
CCOC(=O)[C@]1(c2ccccc2)Oc2ccccc2[C@@H]1N,,36.1 µM (active)
CO[C@@H]1[C@H](OC(=O)NC(=O)CCl)CC[C@]2(CO2)[C@H]1[C@@]1(C)O[C@@H]1CC=C(C)C,inactive,
O=P(OCCCl)(OCCCl)OCCCl,inactive,
O=C1CCCO1,inactive,
CCN(CC)CCO,inactive,
CCCCCOC(=O)c1ccccc1C(=O)OCCCCC,,20 µM (active)
COc1cc(C=O)cc2c1[C@H](COC(N)=O)[C@]1(OC(C)=O)ON2C[C@H]2[C@@H]1N2C(C)=O,,13.3 µM (active)
CC(C)(C)OOC(C)(C)CCC(C)(C)OOC(C)(C)C,inactive,
c1ccc2c(c1)-c1cccc3cccc-2c13,inactive,
CS(=O)(=O)NC(=O)c1cc(Oc2ccc(C(F)(F)F)cc2Cl)ccc1[N+](=O)[O-],inactive,
OCCCl,inactive,
[Cl-].[Cl-].[Hg+2],,30.9 µM (active)
CCCCC(CC)COC(=O)c1ccc(C(=O)OCC(CC)CCCC)c(C(=O)OCC(CC)CCCC)c1 (stereo unspecified),inactive,
N#CC(Br)Br,inactive,
Cn1cc(-c2ccccc2)c(=O)c(-c2cccc(C(F)(F)F)c2)c1,inactive,
O=C(N[C@H](c1ccccc1)[C@@H]1CN2CCC1CC2)c1c(Cl)ccc(C(F)(F)F)c1Cl,,7.76 µM (active)
OCCOCCO,inactive,
CN(C)c1ccccc1,inactive,
CCOc1cccc(C2(N3CCN(c4ccccc4)CC3)CCC(C)CC2)c1 (stereo unspecified),inactive,
CCC[CH2][Sn]([Cl])([CH2]CCC)[CH2]CCC,,0.148 µM (active)
COC(=O)Nc1nc2ccccc2[nH]1,inactive,

# Read-out: not listed separately
# Assay: BSK_LPS_SRB: Viability Assessment in the BioMAP Diversity Plus: LPS Assay (AID 2283079);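 note: total protein by sulforhodamine B absorbance as a cytotoxicity measure; measured one day after compound addition; fitted in both directions against DMSO so loss or gain of signal counts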
# Conditions: primary human HUVEC with PBMC
# Method in brief: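 Readout is SRB absorbance at 560 nm (0.1% stain, TCA-fixed parallel cultures) as a total-protein cytotoxicity measure. Cells: primary human umbilical vein endothelium plus peripheral blood mononuclear cells, 24 h after chemical exposure; DMSO served as baseline.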
SMILES,outcome,AC50
Cc1ccc(N)cc1,inactive,
[O-][Cl+]O,inactive,
O=[N+]([O-])c1ccc(Oc2ccc(Cl)cc2Cl)cc1,inactive,
CN(C)c1ccc(C(=O)c2ccc(N(C)C)cc2)cc1,,13.4 µM (active)
CC(C)(C)C(O)(CCc1ccc(Cl)cc1)Cn1cncn1 (stereo unspecified),inactive,
Nc1ccc(N=Nc2ccccc2)cc1,inactive,
CCOC(=O)[C@]1(c2ccccc2)Oc2ccccc2[C@@H]1N,inactive,
CO[C@@H]1[C@H](OC(=O)NC(=O)CCl)CC[C@]2(CO2)[C@H]1[C@@]1(C)O[C@@H]1CC=C(C)C,inactive,
O=P(OCCCl)(OCCCl)OCCCl,inactive,
O=C1CCCO1,inactive,
CCN(CC)CCO,inactive,
COc1cc(C=O)cc2c1[C@H](COC(N)=O)[C@]1(OC(C)=O)ON2C[C@H]2[C@@H]1N2C(C)=O,,6.69 µM (active)
CC(C)(C)OOC(C)(C)CCC(C)(C)OOC(C)(C)C,inactive,
c1ccc2c(c1)-c1cccc3cccc-2c13,inactive,
CS(=O)(=O)NC(=O)c1cc(Oc2ccc(C(F)(F)F)cc2Cl)ccc1[N+](=O)[O-],inactive,
OCCCl,inactive,
[Cl-].[Cl-].[Hg+2],,20 µM (active)
CCCCC(CC)COC(=O)c1ccc(C(=O)OCC(CC)CCCC)c(C(=O)OCC(CC)CCCC)c1 (stereo unspecified),inactive,
N#CC(Br)Br,inactive,
Cn1cc(-c2ccccc2)c(=O)c(-c2cccc(C(F)(F)F)c2)c1,inactive,
O=C(N[C@H](c1ccccc1)[C@@H]1CN2CCC1CC2)c1c(Cl)ccc(C(F)(F)F)c1Cl,,29.7 µM (active)
OCCOCCO,inactive,
CN(C)c1ccccc1,inactive,
CCOc1cccc(C2(N3CCN(c4ccccc4)CC3)CCC(C)CC2)c1 (stereo unspecified),inactive,
CCC[CH2][Sn]([Cl])([CH2]CCC)[CH2]CCC,,0.269 µM (active)
COC(=O)Nc1nc2ccccc2[nH]1,,10.5 µM (active)
